Assay outcomes: PubChem BioAssay, National Center for Advancing Translational Sciences (NCATS)
12-LOX inh – Primary qHTS assay for inhibitors of human arachidonate 12S-lipoxygenase (ALOX12): Round 2; Polyunsaturated fatty acid lipoxygenase ALOX12 (Homo sapiens), P18054; purified 12hLO, xylenol orange hydroperoxide absorbance; Potency, µM (top dose mostly 108 µM), for the others: at the top dose activity change, negative = inhibition, usual class: inhibitors; actives 1.1% (n = 580,000); note: potency is the fitted concentration of half-maximal effect
Target sequence (P18054 whole entry, looked up): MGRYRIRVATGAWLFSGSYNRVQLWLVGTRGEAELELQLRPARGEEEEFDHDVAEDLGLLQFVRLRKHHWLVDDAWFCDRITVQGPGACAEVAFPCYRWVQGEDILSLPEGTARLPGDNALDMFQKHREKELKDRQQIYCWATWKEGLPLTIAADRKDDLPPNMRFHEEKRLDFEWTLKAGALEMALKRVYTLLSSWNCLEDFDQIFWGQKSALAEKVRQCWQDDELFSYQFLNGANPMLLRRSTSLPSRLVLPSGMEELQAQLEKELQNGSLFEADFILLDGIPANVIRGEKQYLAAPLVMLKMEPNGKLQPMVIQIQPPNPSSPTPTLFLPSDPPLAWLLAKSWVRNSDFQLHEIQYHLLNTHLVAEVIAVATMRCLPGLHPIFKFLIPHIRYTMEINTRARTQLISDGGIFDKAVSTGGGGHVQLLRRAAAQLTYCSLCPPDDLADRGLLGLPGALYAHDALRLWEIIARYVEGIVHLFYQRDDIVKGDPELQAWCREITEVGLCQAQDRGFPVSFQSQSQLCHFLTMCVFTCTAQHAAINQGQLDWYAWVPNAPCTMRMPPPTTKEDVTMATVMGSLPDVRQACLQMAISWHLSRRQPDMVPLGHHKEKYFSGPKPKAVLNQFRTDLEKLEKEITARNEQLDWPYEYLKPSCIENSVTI
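Purified human 12hLO at 150 nM in 25 mM Hepes, 0.01% Triton X-100, pH 7.0, preincubated 15 min at room temperature with compound. Reaction started with 40 uM arachidonic acid, 30 min at room temperature. Hydroperoxide measured by Fe-xylenol orange, 573/405 nm absorbance ratio.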
IL-1B inflam inh – qHTS for Inhibitors of Inflammasome Signaling: IL-1-beta AlphaLISA Primary Screen; actives 4.7% (n = 360,000); THP-1 LPS/ATP IL-1B secretion, AlphaLISA, 16 h; active compounds read low; activity change, % at 57.5 µM; in the data active = activity change below about -50%; inconclusive = mostly about -30% to -49%
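THP-1 cells pretreated 1 hr with compounds (up to 57.5 uM final), then stimulated with LPS (250 ng/mL final) plus ATP (1.25 mM final); secreted IL-1B measured by AlphaLISA after 16 hr, decreased signal indicating inhibition.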
HT1080NT lethal – qHTS for induction of synthetic lethality in tumor cells producing 2HG: qHTS for the HT-1080-NT fibrosarcoma cell line. actives 1.6% (n = 360,000). Potency, µM (series often up to 46.1 µM), inactives show at the top dose activity, negative = less viability, usual class: cytotoxic. HT-1080-NT fibrosarcoma viability, CellTiter-Glo ATP luminescence, 48 h;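 note: NT is the 2HG producing partner of a matched IDH1 knockdown line; potency is the fitted concentration of half-maximal effect; 0% = DMSO-treated cells and -100% = media-only wells without cells; nearly all actives have a fitted effect of over 55% in size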
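Luminescent CellTiter-Glo readout after 48 hours of compound exposure at 37 degrees C defined viability of HT-1080-NT cells. Activity was normalized to DMSO wells and cell-free media wells; concentration-response curves were fitted and assigned curve classes.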
DT40 TDP1 no CPT – qHTS for Inhibitors of human tyrosyl-DNA phosphodiesterase 1 (TDP1): qHTS in cells in absence of CPT. DT40 Tdp1-/- hTDP1 cells, no CPT, ATP luminescence, 48 h. Potency, µM (top dose mostly 46.2 µM), inactives show top-dose activity change, negative = growth inhibition, most hits filed as inhibitors. actives 15% (n = 420,000). AID 686978, 2013; note: potency is the fitted concentration of half-maximal effect; nearly all actives have a fitted effect of over 55% in size
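Compound effects on proliferation are scored in DT40 Tdp1-/-;hTDP1 cells in the absence of CPT. ATP levels (CellTiter-Glo luminescence) are recorded after a ≥48 hr, 37 °C incubation.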
HT1080 IDH1KD tx – qHTS for induction of synthetic lethality in tumor cells producing 2HG: qHTS for the HT-1080-IDH1KD cell line. HT-1080 IDH1 knockdown viability, ATP luminescence, 48 h. Potency, µM (top dose mostly 46.1 µM), without a hit: top-dose activity, negative = toxicity, usual class: cytotoxic. actives 2% (n = 360,000);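 note: potency is the fitted concentration of half-maximal effect; 0% = DMSO wells and -100% = cell-free medium wells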
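Assay cells: HT-1080 with IDH1 knockdown, 750 per well, RPMI/5% FBS. Exposure: 48 h at 37 °C following 2 h pre-incubation. Read: CellTiter-Glo luminescence; fitted concentration-response, curve class assigned.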
TDP1 cell CPT – qHTS for Inhibitors of human tyrosyl-DNA phosphodiesterase 1 (TDP1): qHTS in cells in presence of CPT; actives 12% (n = 420,000); Potency, µM (doses to about 46.2 µM), for the others: at the top dose activity change, negative = growth inhibition, hits mostly inhibitors; chicken DT40 Tdp1-/-;hTDP1 cells + 20 nM CPT, ATP luminescence, 48 h; note: potency is the fitted concentration of half-maximal effect; nearly all actives have a fitted effect of over 55% in size
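Cell growth measured by CellTiter-Glo luminescence after a minimum 48 h, 37 C compound exposure with 20 nM CPT in Tdp1-knockout DT40 cells stably expressing hTDP1, seeded 400/well; qHTS titration format.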
Numbers without * were called inactive; [ ] = remark or other dose. Only a selection was taken, and hits are over-represented in it overall. Unless noted, calls come from the whole dose curve; as a rule, active = well fitted curve in the direction sought with a large enough effect; inconclusive = small, poorly fitted or top-dose-only effect, or another doubt; inactive = no such curve, though single readings can be large; an effect the other way counts as inactive or inconclusive. Unless noted, % is set by controls: 0 for no effect and ±100 for the full control effect.

C#CCOCCOCCOCCNc1nc(N2CCN(C(=O)CCCCCCCCCCNC(=O)[C@H](CCCCN)n3cc(CCCC(=O)O)nn3)CC2)nc(N2CCN(C(=O)CCCCCCCCCCNC(=O)[C@@H]([C@H](C)O)n3cc(C)nn3)CC2)n1 was read as IL-1B inflam inh 0.0, HT1080NT lethal 1.5%, DT40 TDP1 no CPT -0.9%, HT1080 IDH1KD tx 3.5% and TDP1 cell CPT -9.8%.
`CC(OC(=O)c1cccc(S(=O)(=O)N2CCCCC2)c1)C(=O)N1CCCc2ccccc21` (stereo not drawn) gave 12-LOX inh -4.3%.
Screening O=[N+]([O-])c1cc(-c2csc(NCCc3nc4cc(Cl)c(N5CCCCC5)cc4n3CCCO)n2)ccc1Cl returned 12-LOX inh -7.5%, IL-1B inflam inh 5.8, HT1080NT lethal -20.8%, DT40 TDP1 no CPT 16.4µM*, HT1080 IDH1KD tx -21.4% and TDP1 cell CPT inconclusive.
For O=C(Cc1ccc(F)cc1)NCCNC(=O)c1cc(=O)[nH]c2ccccc12 the results were 12-LOX inh -20.3%.
COc1ccccc1OCCNC(=O)c1ccc2[nH]c(C)c(C)c2c1 was read as 12-LOX inh 12.6%.
For O=C1c2ccccc2C(Nc2ccc3c(c2)OCCO3)N1c1ccc(Cl)cn1 (stereo not drawn) the results were 12-LOX inh 413.7%, IL-1B inflam inh 18.6, HT1080NT lethal -5.0%, DT40 TDP1 no CPT 16.4µM*, HT1080 IDH1KD tx -3.6% and TDP1 cell CPT inconclusive.
For O=C1NCC(=O)N2CCN(C(=O)Nc3ccccc3Oc3ccccc3)CC12 (stereo not drawn) the results were 12-LOX inh -25.0%.
Screening CC1(C(=O)NS(=O)(=O)c2ccccc2Cl)CCN1C(=O)CC(c1ccccc1)c1ccccc1 (stereo not drawn) returned 12-LOX inh -11.0%, IL-1B inflam inh 28.0, HT1080NT lethal -0.3%, DT40 TDP1 no CPT 7.31µM*, HT1080 IDH1KD tx 8.8% and TDP1 cell CPT 4.11µM*.
For O=C(C1CCN(C(=O)N2CC3CC(C2)[C@H]2CCCC(=O)N2C3)CC1)N1CCN(c2ccccn2)CC1 (stereo partly drawn) the results were 12-LOX inh 33.6%.
Screening N#Cc1ccc(COC(=O)c2cnc(Cl)c(Cl)c2)cc1 returned 12-LOX inh -8.3%, IL-1B inflam inh -87.9*, HT1080NT lethal 0.6%, DT40 TDP1 no CPT -19.2%, HT1080 IDH1KD tx 1.0% and TDP1 cell CPT 17.3%.
Screening Cc1ccc(S(=O)(=O)N2C[C@H]3[C@H]4C(=O)N(Cc5ccccc5)C(=O)[C@H]4CC(=O)[C@H]3[C@@H]2c2ccccc2Cl)cc1 returned 12-LOX inh -8.2%, IL-1B inflam inh -5.9, HT1080NT lethal 28.8%, DT40 TDP1 no CPT inconclusive, HT1080 IDH1KD tx 3.9% and TDP1 cell CPT -28.0%.
For O=C(Cc1ccccc1[N+](=O)[O-])Nc1ccc2oc(C3CC3)nc2c1 the results were 12-LOX inh 5.2%.
`Cc1cc(-c2ccccc2)cc(C)n1` gave 12-LOX inh -0.1%, IL-1B inflam inh 7.5, HT1080NT lethal 8.4%, DT40 TDP1 no CPT -12.2%, HT1080 IDH1KD tx 14.5% and TDP1 cell CPT -1.2%.
For O=C(Nc1cccc(S(=O)(=O)C(F)F)c1)c1ccc(S(=O)(=O)N2CCCCC2)cc1 the results were 12-LOX inh -15.5%, IL-1B inflam inh -61.9*, HT1080NT lethal inconclusive, DT40 TDP1 no CPT inconclusive, HT1080 IDH1KD tx inconclusive and TDP1 cell CPT inconclusive.
CN1CCN(c2ccc(CNC(=O)C3Cc4c(-c5ccccc5)ccnc4O3)cc2)CC1 (stereo not drawn) was read as 12-LOX inh 2.9%, IL-1B inflam inh -23.6, HT1080NT lethal -24.4%, DT40 TDP1 no CPT inconclusive, HT1080 IDH1KD tx inconclusive and TDP1 cell CPT inconclusive.
For Cc1cc(C)n(-c2cccc(C(=O)NCC3Cc4cc(Cl)cc(-c5cnccn5)c4O3)c2)n1 (stereo not drawn) the results were 12-LOX inh -0.6%, DT40 TDP1 no CPT inconclusive and TDP1 cell CPT -3.6%[9.04 µM].
COc1ccc(OC)c(CNC(=O)CCC(=O)N2Cc3ccccc3Oc3ncccc32)c1 was read as 12-LOX inh -5.7%, IL-1B inflam inh 3.6, HT1080NT lethal 2.8%, DT40 TDP1 no CPT 0.0%, HT1080 IDH1KD tx 14.0% and TDP1 cell CPT -12.8%.
For COc1ccc(-c2noc(-c3cccc(OCC(=O)N4CCN(c5ccccc5)CC4)c3)n2)cc1 the results were 12-LOX inh -11.7%.
COc1ccc(-c2nnc(CSc3nc(C)c(C)n3C3CCCC3)o2)cc1 was read as 12-LOX inh 12.1%.
For CC(=O)Nc1nn(C)c2nc3cc(C)ccc3cc12 the results were 12-LOX inh inconclusive, IL-1B inflam inh -0.8, HT1080NT lethal -0.3%, DT40 TDP1 no CPT inconclusive, HT1080 IDH1KD tx -0.9% and TDP1 cell CPT inconclusive.
For CCCCN1CCCc2cc(CN(CCCN3CCOCC3)C(=O)Nc3ccc(OCC)cc3)ccc21 the results were 12-LOX inh inconclusive, DT40 TDP1 no CPT 18.4µM* and TDP1 cell CPT 18.4µM*.
Screening CCC(C(=O)N(C)Cc1ccccc1)n1nc(C)c2sc3ccccc3c2c1=O (stereo not drawn) returned 12-LOX inh -15.9%, DT40 TDP1 no CPT 16.4µM* and TDP1 cell CPT inconclusive.
O=C(CCN1C(=O)/C(=C/c2ccc(F)cc2)SC1=S)NC1C=CS(=O)(=O)C1 (stereo not drawn) was read as 12-LOX inh -2.0%, IL-1B inflam inh inconclusive, HT1080NT lethal 2.9%, DT40 TDP1 no CPT 13µM*, HT1080 IDH1KD tx -3.2% and TDP1 cell CPT 13µM*.
Screening CCn1c(O)c(/C=C/C=C/C=Nc2ccccc2)sc1=S returned 12-LOX inh inconclusive, IL-1B inflam inh -7.3, HT1080NT lethal -5.1%, DT40 TDP1 no CPT 25.9µM*, HT1080 IDH1KD tx 2.5% and TDP1 cell CPT inconclusive.
CN(C)c1cc[n+](CC(=O)Nc2cccc([N+](=O)[O-])c2)cc1 was read as 12-LOX inh -0.8%, IL-1B inflam inh 1.3, HT1080NT lethal -6.1%, DT40 TDP1 no CPT 3.26µM*, HT1080 IDH1KD tx -19.4% and TDP1 cell CPT inconclusive.
`COC(=O)CC1=C(C)C(=O)CC2C(C)(C)CCCC12C` (stereo not drawn) gave 12-LOX inh 16.2%, IL-1B inflam inh 3.2, HT1080NT lethal -0.1%, DT40 TDP1 no CPT -18.1%, HT1080 IDH1KD tx -6.0%[9.24 µM] and TDP1 cell CPT -21.7%.
For CCOc1ccc(NC(=O)C(C)Oc2ccc(F)cc2)c2cccnc12 (stereo not drawn) the results were 12-LOX inh 5.7%.
Screening CC(C)(CNC(=O)c1cccc(F)c1)CNC(=O)c1cccc(F)c1 returned 12-LOX inh inconclusive, IL-1B inflam inh 0.5, HT1080NT lethal -7.1%, DT40 TDP1 no CPT 18.4µM*, HT1080 IDH1KD tx 10.8% and TDP1 cell CPT inconclusive.
